The nature of experiment [1]: inhibitors of TNFa-induced NFkB p65 translocation, primary screen, imaging, HUVEC, MLSMR starter and 10KST1 sets (AID 438;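 active means inhibition above 20% together with a positive visual image hit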;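 further: compound added about 3h40 before a 20 min TNFalpha stimulation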;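 on inhibition: signal is the nuclear over cytoplasmic p65 intensity ratio per well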). Particulars: HUVEC TNFa-induced p65 nuclear translocation; cell count: measured here: nuclei count (cytotoxicity indicator), at 2.08 µM; inhibition: at 2 µM, stronger effect = higher value, 0% TNFa-plus-vehicle, 100% no-TNFa wells.
Experiment [2] in a line: reduction of polyQ htt aggregates in cells – imaging, exon1htt(103Q)mCFP cells, high-content imaging, primary screen (AID 483;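 active means visual image review flags a hit and inhibition of aggregation exceeds 20%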;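 further: compound exposure lasted 3 days before fixation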;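 on nuclei count: percent of the per-plate median nuclei count of sample wells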). Particulars: exon1htt(103Q)mCFP cell line, aggregate imaging, at 2 µM; inhibition of aggregation: stronger effect = higher value; nuclei count: measured here: cell count, toxicity.
Experiment [3] can be described thus: endothelial E-selectin expression blockers – imaging, HUVEC, immunofluorescence, MLSMR starter and 10KST1 sets, primary screen (AID 487;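 active means visually confirmed hit in the image check and inhibition above 20%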;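 on inhibition: signal is fraction of cell area covered by stained E-selectin grains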;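 on nuclei count: 100% = median nuclei count of all wells on the same plate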). Particulars: HUVEC TNFalpha-induced E-selectin immunofluorescence imaging, at 2 µM; inhibition: stronger effect = higher value; nuclei count: measured here: cell number, toxicity.
Experiment [4] deals with Voltage-gated potassium channel subunit beta-2 (Rattus norvegicus) (UniProt P62483). The experiment can be described thus: inhibitors of rat Kvbeta2 reductase activity – biochemical, NADPH fluorescence, primary screen (AID 622;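 active means fluorescence slope higher than the sample average by over 3 SD, cut at about -0.22 in these data, passing the limit was not always enough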;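 further: slope of raw intensity against log time taken from 70 to 1610 s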). Particulars: recombinant KvBeta, 4-cyanobenzaldehyde reduction, at 10 µM, stronger effect = higher value.
The target is the same in experiment [5]. The experiment in a line: enhancers of rat Kvbeta2 NADPH turnover – biochemical, NADPH fluorescence, primary screen (AID 623).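 Further: fluorescence intensity change per second fitted from 20 to 320 s.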 Particulars: Recombinant KvBeta, NADPH fluorescence decrease slope, 10 min; at 10 µM; stronger effect = lower value.
In experiment [6] the target is Alpha-2C adrenergic receptor (Homo sapiens) (UniProt P18825). The experiment in a line: compounds altering alpha2C-coupled GIRK flux – cell-based, HEK293 alpha2C/GIRK1/2, thallium flux, primary screen (AID 624;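 active means fluorescence slope after compound addition differing from the mean of all screened samples at 99.7% confidence, in either direction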;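 further: slope of fluorescence ratio to pre-addition baseline per second over 15 to 24 s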). Particulars: thallium flux BTC fluorescence, at 10 µM, actives lie on both sides.
Experiment [7] can be described thus: blockers of RIG-like receptor reporter activation – cell-based, Sendai virus stimulus, luciferase, 10K MLSCN set, TLR/RLR signaling modifier project, primary screen (AID 602276;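 active means inhibition at or above 50% at 10 µM; inactive means inhibition below 50%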;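 further: firefly luciferase from ISG56 promoter only with Renilla not read in this screen; 0% = Sendai virus plus DMSO and 100% = medium plus DMSO without virus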). Particulars: HEK293 RL24 IRF3 luciferase reporter, at 10 µM, stronger effect = higher value. In general terms: In a reporter assay the amount or activity of a reporter protein is the signal.
Experiment [8] is described as follows: TLR3 IRF3 reporter activation blockers – cell-based, poly I:C stimulus, luciferase, 10K MLSCN set, primary screen (AID 602277;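 active means inhibition of the reporter signal at or above 50%; inactive means inhibition below 50%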). Particulars: HEK293-TLR3 RL24 IRF3 luciferase reporter, at 10 µM, stronger effect = higher value.

Each structure is given as a SMILES string. The source made the active and inactive calls.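 How the source made its calls, unless noted: active means NADPH fluorescence slope more negative than the mean of all samples by about 3 SD, 99.7% confidence; inactive means the rest.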 Where a SMILES comes first, the peptide text is derived from it. The star is where a group is joined. Boc = CC(C)(C)OC(=O)*

Voltage-gated potassium channel subunit beta-2 (Rattus norvegicus), sequence (P62483 whole entry, looked up): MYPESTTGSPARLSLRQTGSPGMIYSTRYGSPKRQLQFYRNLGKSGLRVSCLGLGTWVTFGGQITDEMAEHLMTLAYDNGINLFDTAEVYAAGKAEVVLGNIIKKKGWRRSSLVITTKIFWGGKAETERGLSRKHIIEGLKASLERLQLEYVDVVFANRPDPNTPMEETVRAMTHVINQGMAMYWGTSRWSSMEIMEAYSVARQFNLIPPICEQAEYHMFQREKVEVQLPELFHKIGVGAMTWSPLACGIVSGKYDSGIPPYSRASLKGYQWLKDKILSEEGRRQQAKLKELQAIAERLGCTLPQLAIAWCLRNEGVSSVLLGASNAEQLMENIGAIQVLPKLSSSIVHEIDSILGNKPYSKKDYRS
Alpha-2C adrenergic receptor (Homo sapiens), sequence (P18825 whole entry, looked up): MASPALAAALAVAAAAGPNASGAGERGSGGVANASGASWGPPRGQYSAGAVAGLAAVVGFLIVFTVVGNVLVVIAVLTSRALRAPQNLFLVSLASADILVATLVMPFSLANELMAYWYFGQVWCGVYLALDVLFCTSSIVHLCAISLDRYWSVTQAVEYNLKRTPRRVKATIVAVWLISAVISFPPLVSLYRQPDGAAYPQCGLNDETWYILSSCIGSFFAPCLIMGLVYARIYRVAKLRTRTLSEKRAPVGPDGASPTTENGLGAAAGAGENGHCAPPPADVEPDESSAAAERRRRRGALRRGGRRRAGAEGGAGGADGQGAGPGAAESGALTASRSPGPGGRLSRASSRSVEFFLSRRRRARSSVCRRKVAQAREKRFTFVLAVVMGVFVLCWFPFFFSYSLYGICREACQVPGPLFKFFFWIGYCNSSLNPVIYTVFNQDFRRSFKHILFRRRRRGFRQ

The term inhibition denotes the change of the read-out against control, counted positive when it falls. `COc1cccc(NS(=O)(=O)c2ccc3[nH]cc(C(=O)NC4CC4)c(=O)c3c2)c1`: the cell count in experiment [1] is 305. In addition, the inhibition in experiment [1] was 4% (inactive); in experiment [3], -42.4% (inactive); in experiment [7], 13.8% (inactive); in experiment [8], 32.8% (inactive). Moreover, the inhibition of aggregation in experiment [2] is -2.9% (inactive). Further, the nuclei count in experiment [2] turned out to be 113%; in experiment [3], 126%. For the same molecule, the fluorescence slope in experiment [4] was -0.603 (inactive). For the same molecule, the NADPH fluorescence slope in experiment [5] was -7e-05 (inactive). Moreover, the slope in experiment [6] was 0.00731 (inactive).
Turning to `COc1ccc2[nH]c(=O)c(CN(C(=O)c3ccncc3)C(C)C)cc2c1`, the cell count in experiment [1] was found to be 438. Besides, the inhibition in experiment [1] is -6.2% (inactive); in experiment [3], -13% (inactive); in experiment [7], 8.68% (inactive); in experiment [8] it was 37.7% (inactive). For the same molecule, the inhibition of aggregation in experiment [2] is 4.6% (inactive). Moreover, the nuclei count in experiment [2] is 120%; in experiment [3] it was 147%. In addition, the fluorescence slope in experiment [4] is -0.448 (inactive). In addition, the NADPH fluorescence slope in experiment [5] was -5.5e-05 (inactive). The slope in experiment [6] is 0.00387 (inactive).
For the molecule `CCOC(=O)c1ccccc1NC(=O)c1cc2sccc2n1C`, in experiment [1], the cell count came out at 740. The inhibition is -42.9% (inactive) in experiment [1], -20.5% (inactive) in experiment [3], -3.63% (inactive) in experiment [7] and -15.2% (inactive) in experiment [8]. The inhibition of aggregation in experiment [2] was 5.5% (inactive). Further, the results for the nuclei count in experiment [2] and in experiment [3] were 107% and 101%, respectively. The fluorescence slope in experiment [4] is -0.483 (inactive). The NADPH fluorescence slope in experiment [5] was 1.4e-05 (inactive). The slope in experiment [6] is 0.00572 (inactive).
For `CCNC(=O)C1CC(=O)N(Cc2ccc3c(c2)OCO3)C(=Nc2ccc(F)cc2)S1` (centres undefined), the cell count in experiment [1] amounted to 705. Moreover, the inhibition is -0.8% (inactive) in experiment [1], -83.7% (inactive) in experiment [3], -2.28% (inactive) in experiment [7] and 16% (inactive) in experiment [8]. In experiment [2], the inhibition of aggregation was -38.8% (inactive). Moreover, the nuclei count is 109% in experiment [2] and 98% in experiment [3]. In addition, the fluorescence slope in experiment [4] was -0.471 (inactive). Further, in experiment [5], the NADPH fluorescence slope was -0.000221 (inactive). In experiment [6], the slope is 0.00631 (inactive).
For the molecule `COC(=O)c1cc(OC)c(OC)cc1NC(=O)c1ccc(Br)o1`, the cell count in experiment [1] turned out to be 296. Besides, the inhibition was -7.2% (inactive) in experiment [1], -91.3% (inactive) in experiment [3], 2.63% (inactive) in experiment [7] and -5.12% (inactive) in experiment [8]. The inhibition of aggregation in experiment [2] was -7.5% (inactive). Further, the values for the nuclei count in experiment [2] and in experiment [3] were 95.4% and 103%, respectively. For the same molecule, the fluorescence slope in experiment [4] was -0.312 (inactive). Also, in experiment [5], the NADPH fluorescence slope was -4.6e-05 (inactive). Also, the slope in experiment [6] is 0.00764 (inactive).
`O=C(CCc1nc2ccccc2[nH]1)Nc1ccc2c(c1)OCO2`: in experiment [1], the cell count was 310. The inhibition was -9.6% (inactive) in experiment [1], -68.2% (inactive) in experiment [3], -10.7% (inactive) in experiment [7] and -26.2% (inactive) in experiment [8]. The inhibition of aggregation in experiment [2] is 23.8% (inactive). Further, the nuclei count in experiment [2] and in experiment [3] was 111% throughout. The fluorescence slope in experiment [4] is -0.347 (inactive). The NADPH fluorescence slope in experiment [5] is 1.4e-05 (inactive). In experiment [6], the slope was 0.00426 (inactive).
In the case of `O=C(CN(C1CCCCC1)S(=O)(=O)c1ccccc1)NCc1cccnc1`, the cell count in experiment [1] worked out at 671. Moreover, the inhibition was 2% (inactive) in experiment [1], -75.7% (inactive) in experiment [3], 5.99% (inactive) in experiment [7] and 13.7% (inactive) in experiment [8]. Besides, in experiment [2], the inhibition of aggregation is -28.8% (inactive). For the same molecule, the nuclei count stood at 110% in experiment [2] and 119% in experiment [3]. In addition, the fluorescence slope in experiment [4] is -0.308 (inactive). In addition, the NADPH fluorescence slope in experiment [5] was -3e-05 (inactive). For the same molecule, in experiment [6], the slope is 0.00649 (inactive).
On to `CCOc1ccccc1NC(=O)CN(C)S(=O)(=O)c1cccc2nsnc12`, for which the cell count in experiment [1] was found to be 671. The inhibition in experiment [1] was -16.4% (inactive); in experiment [3], -141% (inactive); in experiment [7], 15.8% (inactive); in experiment [8], 15.6% (inactive). Moreover, the inhibition of aggregation in experiment [2] was -5.6% (inactive). Moreover, the values for the nuclei count in experiment [2] and in experiment [3] were 96.9% and 119%, respectively. Also, the fluorescence slope in experiment [4] was -0.329 (inactive). Besides, the NADPH fluorescence slope in experiment [5] was -4.9e-05 (inactive). The slope in experiment [6] is 0.00417 (inactive).
As for `CN1CCCC(OC(=O)c2ccc3c(c2)OCCO3)C1` (centres undefined), the cell count in experiment [1] came to 214. Besides, the inhibition is -1.4% (inactive) in experiment [1], -1% (inactive) in experiment [3], -0.0614% (inactive) in experiment [7] and -12.6% (inactive) in experiment [8]. In addition, the inhibition of aggregation in experiment [2] was 23.1% (inactive). The nuclei count in experiment [2] was 102%; in experiment [3], 70.3%. In addition, in experiment [4], the fluorescence slope was -0.418 (inactive). Also, the NADPH fluorescence slope in experiment [5] was -6.9e-05 (inactive). Further, in experiment [6], the slope was 0.00576 (inactive).
Regarding `CCOC(=O)C1CCN(c2c(NCCN3CCN(c4ccccc4)CC3)c(=O)c2=O)CC1`, the cell count in experiment [1] is 533. In addition, the inhibition is 7.8% (inactive) in experiment [1], -115% (inactive) in experiment [3], 1.01% (inactive) in experiment [7] and 28.4% (inactive) in experiment [8]. In addition, the inhibition of aggregation in experiment [2] is 7.2% (inactive). The nuclei count in experiment [2] turned out to be 96.5%; in experiment [3], 95.9%. In experiment [4], the fluorescence slope is -0.6 (inactive). For the same molecule, the NADPH fluorescence slope in experiment [5] is -1.7e-05 (inactive). For the same molecule, the slope in experiment [6] is 0.00543 (inactive).
For `CCOC(=O)C1=C(O)CCn2c1nc1ccccc12`, in experiment [1], the cell count amounted to 376. The inhibition in experiment [1] was 2% (inactive); in experiment [3], -214% (inactive); in experiment [7], 9.43% (inactive); in experiment [8], -0.0537% (inactive). For the same molecule, the inhibition of aggregation in experiment [2] was 14.2% (inactive). The nuclei count came out at 56.5% in experiment [2] and 98.6% in experiment [3]. The fluorescence slope in experiment [4] is -0.504 (inactive). Besides, in experiment [5], the NADPH fluorescence slope was -0.000164 (inactive). Also, the slope in experiment [6] is 0.005 (inactive).
`O=C(NCC(c1cccnc1)N1CCN(c2ccccc2)CC1)c1ccc2c(c1)OCO2` (centres undefined): the cell count in experiment [1] stood at 362. In addition, the inhibition is -1.8% (inactive) in experiment [1], 29.6% (inactive) in experiment [3], 8.91% (inactive) in experiment [7] and 16.3% (inactive) in experiment [8]. The inhibition of aggregation in experiment [2] is 25.6% (inactive). The nuclei count in experiment [2] was determined as 87.1%; in experiment [3], 83.3%. The fluorescence slope in experiment [4] was -0.619 (inactive). Further, the NADPH fluorescence slope in experiment [5] is -1.3e-05 (inactive). In addition, the slope in experiment [6] was 0.00563 (inactive).
Regarding `CCC(C)C(NC(=O)OC(C)(C)C)C(=O)NC(CC(C)C)C(N)=O` (stereo not drawn) (Boc-Ile-Leu-NH2; configuration not given here), the cell count in experiment [1] stood at 399. In addition, the inhibition in experiment [1] was 1.3% (inactive); in experiment [3] it was 56.6% (inactive); in experiment [7], -6.01% (inactive); in experiment [8] it was 10.9% (inactive). Also, the inhibition of aggregation in experiment [2] is 7.1% (inactive). The nuclei count in experiment [2] was 88.9%; in experiment [3], 89.8%. Also, the fluorescence slope in experiment [4] was -0.516 (inactive). For the same molecule, the NADPH fluorescence slope in experiment [5] is -6.5e-05 (inactive). The slope in experiment [6] is 0.00654 (inactive).
As to `CCOC(=O)C1=C(C)Nc2nc(SCC(=O)OC)nn2C1c1cc(F)cc(F)c1` (centres undefined), in experiment [1], the cell count came to 432. The inhibition in experiment [1] is -15.7% (inactive); in experiment [3], 1% (inactive); in experiment [7] it was 2.11% (inactive); in experiment [8] it was 8.56% (inactive). Also, the inhibition of aggregation in experiment [2] was -6.3% (inactive). Moreover, the values for the nuclei count in experiment [2] and in experiment [3] were 96.1% and 96%, respectively. In addition, the fluorescence slope in experiment [4] was -0.592 (inactive). Besides, the NADPH fluorescence slope in experiment [5] is -3.9e-05 (inactive). In addition, in experiment [6], the slope is 0.00688 (inactive).
